Assay results: PubChem BioAssay AID1159580 (chemical genetic matrix, 2015)
Values joined by “and” are separate entries in the source; they are usually repeats but may differ in a detail not shown here. Equal values may be shown once. The campaign covered roughly 5,500 compounds. About 2,000 (36%) were called active. Not shown: some 18% with an inconclusive outcome. Rule as the data show it: active = normalized growth mostly below about 0.91 (no sharp cut-off); inconclusive = no clear call, values can overlap the other calls; inactive = mostly above about 0.92. Some of the results follow.

Test: chemical genetic growth profiling, strain panel (AID 1159580);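 also: tested at 20 µM; growth read once vehicle control cultures reached saturation at 30 °C; 1 = growth at the plate median or of vehicle wells; lower values mean less growth of the strain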
Conditions: S. cerevisiae deletion strains, growth OD

Measured: normalized growth

O=C(O)c1cc(=O)c2cccc(O)c2[nH]1
inactive: locus YAL013W, strain DEP1, active compounds read low 0.999 | locus YAL021C, strain ccr4, active compounds read low 0.995 | locus YAL026C, strain drs2, active compounds read low 1.03 | locus YAL030W, strain snc1, active compounds read low 1.01 | locus YBL061C, strain skt5, active compounds read low 1.02 | locus YBR009C, strain hhf1, active compounds read low 1 | locus YBR021W, strain FUR4, active compounds read low 1.03 | locus YBR023C, strain chs3, active compounds read low 1.03 | locus YBR171W, strain sec66, active compounds read low 1.03 | locus YBR229C, strain ROT2, active compounds read low 0.999 | locus YBR231C, strain swc5, active compounds read low 1.01 | locus YBR279W, strain paf1, active compounds read low 0.984 | locus YCL011C, strain gbp2, active compounds read low 1.02 | locus YCL016C, strain dcc1, active compounds read low 1.05 | locus YCL029C, strain bik1, active compounds read low 0.953 | locus YCL061C, strain MRC1, active compounds read low 1.02 | locus YCL069W, strain vba3, active compounds read low 1.01 | locus YCR088W, strain abp1, active compounds read low 1.02 | locus YDL005C, strain med2, active compounds read low 1.01 | locus YDL035C, strain GPR1, active compounds read low 1.02 | locus YDL040C, strain nat1, active compounds read low 1 | locus YDL074C, strain BRE1, active compounds read low 0.995 | locus YDL101C, strain DUN1, active compounds read low 0.988 | locus YDL134C, strain PPH21, active compounds read low 1.01 | locus YDL185W, strain tfp1, active compounds read low 0.959 | locus YDL192W, strain arf1, active compounds read low 0.985 | locus YDR001C, strain nth1, active compounds read low 1.01 | locus YDR069C, strain doa4, active compounds read low 1.03 | locus YDR101C, strain arx1, active compounds read low 0.977 | locus YDR137W, strain rgp1, active compounds read low 1.01 | locus YDR150W, strain NUM1, active compounds read low 0.97 | locus YDR159W, strain sac3, active compounds read low 0.981 | locus YDR162C, strain NBP2, active compounds read low 1 | locus YDR195W, strain ref2 1 | locus YDR297W, strain sur2, active compounds read low 1.01 | locus YDR318W, strain mcm21, active compounds read low 0.981 | locus YDR334W, strain swr1, active compounds read low 1.02 | locus YDR335W, strain msn5, active compounds read low 1.04 | locus YDR388W, active compounds read low 0.995 | locus YDR392W, strain spt3, active compounds read low 1.08 | locus YDR502C, strain sam2, active compounds read low 0.985 | locus YEL003W, strain gim4, active compounds read low 1.01 | locus YEL037C, strain rad23, active compounds read low 1.01 | locus YEL061C, strain CIN8 (second series), active compounds read low 1.02 | locus YEL061C, strain CIN8, active compounds read low 0.993 | locus YER015W, strain faa2, active compounds read low 1.02 | locus YER016W, strain bim1, active compounds read low 1.04 | locus YER110C, active compounds read low 0.974 | locus YER111C, strain swi4, active compounds read low 1.01 | locus YER155C, strain BEM2 (second series), active compounds read low 1.03 | locus YER155C, strain BEM2, active compounds read low 0.998 | locus YER167W, strain BCK2, active compounds read low 0.994 | locus YFR010W, strain ubp6, active compounds read low 1.01 | locus YGL078C, strain dbp3, active compounds read low 0.987 | locus YGL086W, strain mad1, active compounds read low 0.993 | locus YGL167C, strain pmr1, active compounds read low 1.01 | locus YGL173C, strain kem1, active compounds read low 1.01 | locus YGL227W, strain vid30, active compounds read low 1.01 | locus YGL240W, strain doc1, active compounds read low 0.999 | locus YGL248W, strain PDE1, active compounds read low 0.991 | locus YGL253W, strain hxk2, active compounds read low 1.03 | locus YGR078C, strain PAC10, active compounds read low 0.98 | locus YGR135W, strain pre9, active compounds read low 0.986 | locus YGR229C, strain SMI1, active compounds read low 1.02 | locus YGR252W, strain gcn5, active compounds read low 1.15 | locus YHR013C, strain ard1, active compounds read low 1.01 | locus YHR027C, strain rpn1, active compounds read low 1.03 | locus YHR030C, strain SLT2, active compounds read low 0.985 and 0.961 | locus YHR079C, strain IRE1 (second series), active compounds read low 0.985 | locus YHR079C, strain IRE1, active compounds read low 0.962 | locus YHR094C, strain hxt1, active compounds read low 0.964 | locus YHR129C, strain ARP1, active compounds read low 0.987 | locus YHR142W, strain chs7, active compounds read low 1.03 | locus YHR200W, strain rpn10, active compounds read low 0.984 | locus YIL066C, strain RNR3, active compounds read low 0.994 | locus YIL073C, strain SPO22, active compounds read low 0.949 | locus YIL125W, strain kgd1, active compounds read low 0.975 | locus YIR030C, strain dcg1, active compounds read low 0.99 | locus YJL092W, strain hpr5, active compounds read low 1.02 | locus YJL095W, strain BCK1 (second series), active compounds read low 1.03 | locus YJL095W, strain BCK1, active compounds read low 0.982 and 0.975 | locus YJL115W, strain asf1, active compounds read low 1.01 | locus YJL129C, strain trk1, active compounds read low 1.03 | locus YJL134W, strain LCB3, active compounds read low 0.992 | locus YJL154C, strain vps35, active compounds read low 1.01 | locus YJL164C, strain tpk1, active compounds read low 1.01 | locus YJL166W, strain qcr8, active compounds read low 0.996 | locus YJL168C, strain set2, active compounds read low 0.981 | locus YJL187C, strain SWE1 (second series), active compounds read low 0.95 | locus YJL187C, strain SWE1, active compounds read low 1.03 | locus YJR043C, strain POL32, active compounds read low 0.987 | locus YJR066W, strain TOR1, active compounds read low 0.928
